In PubChem BioAssay AID1611 (NINDS Approved Drug Screening Program, 2009):

Assay: HSE-luciferase reporter activators – cell-based (AID 1611)
Details: human cells, HSE-luciferase heat shock reporter; stronger effect = higher value

| SMILES | fold change |
| --- | --- |
| CCN(CC)CCNC(=O)c1cc(Cl)c(N)cc1OC | 1.24 |
| O=c1c(O)cc2c(O)oc3c(=O)c(O)cc4c3c2c1CC=4O | 1.46 |
| NNC(=O)c1ccncc1 | 0.48 |
| CCCN(CCC)S(=O)(=O)c1ccc(C(=O)O)cc1 | 0.78 |
| CN1C2CC(OC(=O)[C@H](CO)c3ccccc3)C[C@H]1[C@H]1OC21 (stereo not given in full) | 1.34 |
| CN(C)c1ccc(C(=C2C=CC(=[N+](C)C)C=C2)c2ccc(N(C)C)cc2)cc1 | 1.22 |
| CCC1(C)CC(=O)NC1=O (stereo not given) | 1.19 |
| CC12CC3CC(C)(C1)CC(N)(C3)C2 | 0.96 |
| O=C1c2cccc(O)c2C(=O)c2c(O)cccc21 | 0.86 |
| Cc1nnc(NS(=O)(=O)c2ccc(N)cc2)s1 | 0.85 |
| Cc1cc(C(C)(C)C)cc(C)c1CC1=NCCN1 | 1.28 |
| CCn1cc(C(=O)O)c(=O)c2cc(F)c(N3CCNCC3)cc21 | 1.06 |
| NC(=O)c1cnccn1 | 1.78 |
| Cc1nnc(SCC2=C(C(=O)O)N3C(=O)[C@@H](NC(=O)Cn4cnnn4)[C@H]3SC2)s1 | 0.8 |
| O=C1NS(=O)(=O)c2ccccc21 | 0.91 |
| COc1cc(NS(=O)(=O)c2ccc(N)cc2)nc(OC)n1 | 0.93 |
| CC[C@H](C)C(=O)O[C@H]1CCC=C2C=C[C@H](C)C(CCC3C[C@@H](O)CC(=O)O3)[C@H]21 (stereo not given in full) | 1.15 |
| CC(C)(Oc1ccc(CCNC(=O)c2ccc(Cl)cc2)cc1)C(=O)O | 1.4 |
| COc1ccc2cc([C@H](C)C(=O)O)ccc2c1 | 0.71 |
| CC[C@H]1CN2CCc3cc(OC)c(OC)cc3C2C[C@@H]1CC1NCCc2cc(OC)c(OC)cc21 (stereo not given in full) | 0.89 |

| SMILES | fold change |
| --- | --- |
| N[C@@H](CCC(=O)N[C@@H](CS)C(=O)NCC(=O)O)C(=O)O | 1.11 |
| CN(C)CCC=C1c2ccccc2C=Cc2ccccc21 | 0.63 |
| CCN1CCN(C(=O)NC(C(=O)NC2C(=O)N3C(C(=O)O)=C(CSc4nnnn4C)CSC23)c2ccc(O)cc2)C(=O)C1=O (stereo not given) | 0.74 |
| NC(=O)NC1NC(=O)NC1=O (stereo not given) | 0.91 |
| O=C(CCCN1CC=C(n2c(=O)[nH]c3ccccc32)CC1)c1ccc(F)cc1 | 0.88 |
| CN1CCN(C(c2ccccc2)c2ccc(Cl)cc2)CC1 (stereo not given) | 1.12 |
| CCCCNc1cc(C(=O)O)cc(S(N)(=O)=O)c1Oc1ccccc1 | 1.03 |
| CC(=O)O[C@H]1C[C@@]2(C)[C@@H](C[C@@H](O)C3[C@]2(C)CC[C@H]2[C@H](C)[C@H](O)CC[C@]32C)/C1=C(/CCC=C(C)C)C(=O)O (stereo not given in full) | 1 |
| COc1ccc(C2Sc3ccccc3N(CCN(C)C)C(=O)C2OC(C)=O)cc1 (stereo not given) | 0.53 |
| CC1(C)O[C@@H]2CC3C4C[C@H](F)C5=CC(=O)C=CC5(C)C4C(O)CC3(C)[C@]2(C(=O)CO)O1 (stereo not given in full) | 1.4 |
| C=C[C@H]1CN2CC[C@H]1C[C@@H]2[C@H](O)c1ccnc2ccc(OC)cc12 | 1.63 |
| C[C@H](CS)C(=O)N1CCC[C@H]1C(=O)O | 0.72 |
| CC(=O)Nc1ccccc1 | 0.93 |
| CN1CCC[C@@H]1CCO[C@](C)(c1ccccc1)c1ccc(Cl)cc1 | 0.87 |
| O=C1c2ccc(O)c(O)c2C(=O)c2c(O)ccc(O)c21 | 0.67 |
| O=C(C1CCCCC1)N1CC(=O)N2CCc3ccccc3C2C1 (stereo not given) | 1.17 |
| CCCCc1oc2ccccc2c1C(=O)c1cc(I)c(OCCN(CC)CC)c(I)c1 | 0.84 |
| O=C(O)C1CCCNC1 (stereo not given) | 0.81 |
| CC(C)(C)NC[C@@H](O)COc1nsnc1N1CCOCC1 | 0.87 |
| CN(C)C(=O)Oc1ccc[n+](C)c1 | 1.31 |
